Consider one sequence from paper PMC7862700, “An all-to-all approach to the identification of sequence-specific readers for epigenetic DNA modifications on cytosine”.

Test in all cases: DAPPL (digital affinity profiling via proximity ligation, sequencing); 10 mM Tris-HCl pH 7.5, 50 mM NaCl, 1 mM DTT, 4% glycerol, room temperature, 30 min; GST-TFs on glutathione beads, 16-mer random dsDNA library, 0.1% formaldehyde crosslink after washing; high values mean tight binding
Assay [1] addresses T1, FEV (Homo sapiens, UniProt Q99581 1-238).
T1 sequence: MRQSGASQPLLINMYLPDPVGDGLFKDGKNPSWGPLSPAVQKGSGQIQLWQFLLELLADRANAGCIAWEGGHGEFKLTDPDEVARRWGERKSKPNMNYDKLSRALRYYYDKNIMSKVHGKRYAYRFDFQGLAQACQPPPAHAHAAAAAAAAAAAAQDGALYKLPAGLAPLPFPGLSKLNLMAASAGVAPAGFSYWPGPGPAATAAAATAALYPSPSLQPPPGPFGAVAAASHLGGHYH
To be noted: protein: recombinant; tags: N-terminal GST; dsDNA, one strand shown. An outline of the steps:
(§1)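 Binding signal is each hexamer's read frequency for a factor divided by its frequency in the tag-only sample. The factors were GST-fused human transcription factors from yeast, captured on glutathione beads, DNA-barcoded and pooled with that sample. Pools were incubated with 200 nmole of a random double-stranded 16-mer DNA library in Tris/NaCl/DTT/glycerol buffer at room temperature for 30 min, then washed, crosslinked with 0.1% formaldehyde, proximity-ligated with BsaI/T4 ligase (1 h, 37 °C), PCR-amplified and sequenced on an Illumina NextSeq500.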

Assay [2] deals with ETV5 (Homo sapiens, UniProt P41161 1-510). The following applies: protein: recombinant; tags: N-terminal GST; dsDNA, one strand shown. The method in brief: as §1
Chain of ETV5 (P41161 whole entry): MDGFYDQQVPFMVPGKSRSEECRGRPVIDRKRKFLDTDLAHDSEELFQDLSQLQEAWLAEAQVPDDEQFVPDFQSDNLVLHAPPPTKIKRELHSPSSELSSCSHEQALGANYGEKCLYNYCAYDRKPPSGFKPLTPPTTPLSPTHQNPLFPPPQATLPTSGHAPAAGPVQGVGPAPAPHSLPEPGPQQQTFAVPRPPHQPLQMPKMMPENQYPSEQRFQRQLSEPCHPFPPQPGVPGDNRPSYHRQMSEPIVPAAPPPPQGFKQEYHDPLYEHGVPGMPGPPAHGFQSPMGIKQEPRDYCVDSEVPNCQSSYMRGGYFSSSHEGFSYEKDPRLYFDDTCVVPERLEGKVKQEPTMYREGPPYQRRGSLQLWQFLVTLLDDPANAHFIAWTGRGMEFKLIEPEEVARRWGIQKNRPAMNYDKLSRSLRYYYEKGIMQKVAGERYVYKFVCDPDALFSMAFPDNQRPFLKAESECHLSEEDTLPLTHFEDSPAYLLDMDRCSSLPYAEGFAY
In assay [3] the target is HSF1 (Homo sapiens, UniProt Q00613 1-529). To be noted: protein: recombinant; tags: N-terminal GST; chain copies: 3; dsDNA, one strand shown. An outline of the steps: as §1
Chain of HSF1 (Q00613 whole entry): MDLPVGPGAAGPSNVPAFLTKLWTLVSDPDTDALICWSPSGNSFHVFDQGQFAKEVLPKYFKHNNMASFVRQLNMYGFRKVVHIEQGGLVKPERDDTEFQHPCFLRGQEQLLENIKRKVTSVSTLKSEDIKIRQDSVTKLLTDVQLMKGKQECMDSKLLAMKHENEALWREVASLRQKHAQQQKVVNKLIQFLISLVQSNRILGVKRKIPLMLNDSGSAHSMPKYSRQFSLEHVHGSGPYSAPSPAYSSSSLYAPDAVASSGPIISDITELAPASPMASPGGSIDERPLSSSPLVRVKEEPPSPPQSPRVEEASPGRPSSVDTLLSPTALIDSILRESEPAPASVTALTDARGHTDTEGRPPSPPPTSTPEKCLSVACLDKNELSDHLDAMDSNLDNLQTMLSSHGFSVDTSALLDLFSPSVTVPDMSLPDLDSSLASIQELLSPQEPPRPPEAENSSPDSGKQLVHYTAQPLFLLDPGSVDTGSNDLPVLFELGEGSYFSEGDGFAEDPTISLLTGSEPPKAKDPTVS
For assay [4], the target named is T2, SPIC (Homo sapiens, UniProt Q8N5J4 1-248).
T2 sequence: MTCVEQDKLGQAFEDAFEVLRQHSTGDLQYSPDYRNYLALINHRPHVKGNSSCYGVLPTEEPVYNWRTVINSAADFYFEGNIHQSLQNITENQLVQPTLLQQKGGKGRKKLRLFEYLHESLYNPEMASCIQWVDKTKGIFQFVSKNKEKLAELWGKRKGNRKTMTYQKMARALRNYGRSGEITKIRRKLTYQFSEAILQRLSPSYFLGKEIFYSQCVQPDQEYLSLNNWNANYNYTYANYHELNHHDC
The following applies: protein: recombinant; tags: N-terminal GST; dsDNA, one strand shown. The method in brief:
as §1

The target of assay [5] is ELF4 (Homo sapiens, UniProt Q99607 1-663). To be noted: protein: recombinant; tags: N-terminal GST; dsDNA, one strand shown. An outline of the steps:
as §1

Assay [6] addresses T3, ELK4 (Homo sapiens, UniProt P28324-2 1-405).
T3 sequence: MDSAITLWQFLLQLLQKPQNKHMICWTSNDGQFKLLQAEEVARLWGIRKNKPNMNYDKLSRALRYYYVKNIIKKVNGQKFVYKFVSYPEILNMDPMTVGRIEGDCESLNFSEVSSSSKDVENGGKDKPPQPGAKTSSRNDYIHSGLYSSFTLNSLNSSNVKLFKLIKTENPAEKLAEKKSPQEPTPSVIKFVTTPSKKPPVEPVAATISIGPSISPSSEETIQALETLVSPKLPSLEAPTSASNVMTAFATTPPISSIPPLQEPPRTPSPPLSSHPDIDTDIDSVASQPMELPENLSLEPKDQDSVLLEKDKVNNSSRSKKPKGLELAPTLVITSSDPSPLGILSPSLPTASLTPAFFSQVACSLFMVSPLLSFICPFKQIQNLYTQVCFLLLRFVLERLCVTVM
To be noted: protein: recombinant; tags: N-terminal GST; dsDNA, one strand shown. The method in brief: as §1

Assay [7] deals with T4, ETV2 (Homo sapiens, UniProt O00321 1-342).
T4 sequence: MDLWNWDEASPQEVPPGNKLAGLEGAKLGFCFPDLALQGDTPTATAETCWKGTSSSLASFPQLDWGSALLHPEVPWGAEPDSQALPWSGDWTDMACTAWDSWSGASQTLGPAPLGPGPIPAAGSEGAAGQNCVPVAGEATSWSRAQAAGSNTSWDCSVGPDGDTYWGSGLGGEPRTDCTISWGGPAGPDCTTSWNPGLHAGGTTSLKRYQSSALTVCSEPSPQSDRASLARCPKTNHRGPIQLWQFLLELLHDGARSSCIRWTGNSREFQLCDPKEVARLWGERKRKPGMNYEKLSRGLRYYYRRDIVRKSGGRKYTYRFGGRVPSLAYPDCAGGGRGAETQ
To be noted: protein: recombinant; tags: N-terminal GST; dsDNA, one strand shown. An outline of the steps:
as §1

Assay [8] addresses T5, ELF3 (Homo sapiens, UniProt P78545 1-371).
T5 sequence: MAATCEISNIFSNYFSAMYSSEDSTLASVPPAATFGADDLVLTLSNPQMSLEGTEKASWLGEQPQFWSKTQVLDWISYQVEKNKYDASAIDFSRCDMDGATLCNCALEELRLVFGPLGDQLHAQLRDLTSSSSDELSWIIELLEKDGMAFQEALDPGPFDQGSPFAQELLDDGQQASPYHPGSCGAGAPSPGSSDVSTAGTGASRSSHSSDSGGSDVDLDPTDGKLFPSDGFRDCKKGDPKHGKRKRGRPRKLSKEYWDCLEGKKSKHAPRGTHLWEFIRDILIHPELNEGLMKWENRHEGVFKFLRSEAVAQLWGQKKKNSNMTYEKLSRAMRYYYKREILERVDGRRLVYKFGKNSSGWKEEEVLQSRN
To be noted: protein: recombinant; tags: N-terminal GST; dsDNA, one strand shown. The method in brief:
as §1

Assay [9] deals with CRX (Homo sapiens, UniProt O43186 1-299). The following applies: protein: recombinant; tags: N-terminal GST; dsDNA, one strand shown. An outline of the steps:
as §1

For assay [10], the target named is ETV1 (Homo sapiens, UniProt P50549 1-477). The following applies: protein: recombinant; tags: N-terminal GST; dsDNA, one strand shown. The method in brief: as §1
Chain of ETV1 (P50549 whole entry): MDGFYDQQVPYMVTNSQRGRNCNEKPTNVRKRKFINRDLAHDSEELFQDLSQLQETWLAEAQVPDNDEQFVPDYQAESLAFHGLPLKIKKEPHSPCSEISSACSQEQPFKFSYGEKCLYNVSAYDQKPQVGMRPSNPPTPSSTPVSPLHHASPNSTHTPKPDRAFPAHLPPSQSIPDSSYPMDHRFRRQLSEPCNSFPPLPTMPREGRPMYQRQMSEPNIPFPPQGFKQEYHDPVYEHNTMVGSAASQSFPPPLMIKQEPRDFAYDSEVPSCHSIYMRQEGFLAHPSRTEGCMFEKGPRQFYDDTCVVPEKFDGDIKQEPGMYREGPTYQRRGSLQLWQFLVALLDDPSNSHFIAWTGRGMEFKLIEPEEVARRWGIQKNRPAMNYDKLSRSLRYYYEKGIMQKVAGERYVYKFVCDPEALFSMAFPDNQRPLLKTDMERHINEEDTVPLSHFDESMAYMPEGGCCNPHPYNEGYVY
The target of assay [11] is T6, ERF (Homo sapiens, UniProt P50548 1-548).
T6 sequence: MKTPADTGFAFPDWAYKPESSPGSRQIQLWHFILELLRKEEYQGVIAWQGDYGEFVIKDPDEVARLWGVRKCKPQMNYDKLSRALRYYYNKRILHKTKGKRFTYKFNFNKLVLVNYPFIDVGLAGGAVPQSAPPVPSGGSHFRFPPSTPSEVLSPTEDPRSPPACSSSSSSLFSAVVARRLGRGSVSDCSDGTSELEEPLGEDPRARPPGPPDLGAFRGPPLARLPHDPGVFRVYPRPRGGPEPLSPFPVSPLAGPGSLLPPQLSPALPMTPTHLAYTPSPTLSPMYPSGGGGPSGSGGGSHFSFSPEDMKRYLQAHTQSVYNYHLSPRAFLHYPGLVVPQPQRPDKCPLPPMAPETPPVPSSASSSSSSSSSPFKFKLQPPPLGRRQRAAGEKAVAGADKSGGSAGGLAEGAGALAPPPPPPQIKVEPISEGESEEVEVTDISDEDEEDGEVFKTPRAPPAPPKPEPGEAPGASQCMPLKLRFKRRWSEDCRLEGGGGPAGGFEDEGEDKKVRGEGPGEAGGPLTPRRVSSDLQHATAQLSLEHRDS
To be noted: protein: recombinant; tags: N-terminal GST; dsDNA, one strand shown. An outline of the steps:
as §1

Assay [12] addresses T7, ETV3L (Homo sapiens, UniProt Q6ZN32 1-361).
T7 sequence: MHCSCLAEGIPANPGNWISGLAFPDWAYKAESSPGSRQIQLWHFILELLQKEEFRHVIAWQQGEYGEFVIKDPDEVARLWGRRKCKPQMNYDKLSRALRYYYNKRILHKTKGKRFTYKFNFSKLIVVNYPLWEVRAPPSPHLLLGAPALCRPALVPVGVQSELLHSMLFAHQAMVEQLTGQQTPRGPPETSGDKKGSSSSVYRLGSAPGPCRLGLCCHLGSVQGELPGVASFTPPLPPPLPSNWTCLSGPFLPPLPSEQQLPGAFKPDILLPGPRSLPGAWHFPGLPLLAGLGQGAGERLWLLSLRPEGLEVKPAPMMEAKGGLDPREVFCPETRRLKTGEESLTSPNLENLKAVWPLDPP
The following applies: protein: recombinant; tags: N-terminal GST; dsDNA, one strand shown. An outline of the steps: as §1

Assay [13] has as its target T8, ETS2 (Homo sapiens, UniProt P15036 1-469).
T8 sequence: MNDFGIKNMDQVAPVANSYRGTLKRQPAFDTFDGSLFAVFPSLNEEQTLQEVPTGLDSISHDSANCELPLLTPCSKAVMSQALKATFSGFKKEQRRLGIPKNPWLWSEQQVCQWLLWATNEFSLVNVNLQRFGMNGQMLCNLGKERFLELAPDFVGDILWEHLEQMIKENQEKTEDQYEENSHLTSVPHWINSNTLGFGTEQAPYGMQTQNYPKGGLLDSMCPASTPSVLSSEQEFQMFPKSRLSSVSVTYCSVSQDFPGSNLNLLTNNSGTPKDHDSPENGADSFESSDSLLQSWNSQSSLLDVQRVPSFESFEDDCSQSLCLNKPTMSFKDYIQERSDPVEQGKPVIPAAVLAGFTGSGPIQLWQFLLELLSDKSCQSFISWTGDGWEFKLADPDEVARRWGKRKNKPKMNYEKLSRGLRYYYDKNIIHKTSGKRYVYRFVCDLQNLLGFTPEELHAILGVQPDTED
To be noted: protein: recombinant; tags: N-terminal GST; dsDNA, one strand shown. An outline of the steps: as §1

The target in assay [14] is T9, SPDEF (Homo sapiens, UniProt O95238 1-335).
T9 sequence: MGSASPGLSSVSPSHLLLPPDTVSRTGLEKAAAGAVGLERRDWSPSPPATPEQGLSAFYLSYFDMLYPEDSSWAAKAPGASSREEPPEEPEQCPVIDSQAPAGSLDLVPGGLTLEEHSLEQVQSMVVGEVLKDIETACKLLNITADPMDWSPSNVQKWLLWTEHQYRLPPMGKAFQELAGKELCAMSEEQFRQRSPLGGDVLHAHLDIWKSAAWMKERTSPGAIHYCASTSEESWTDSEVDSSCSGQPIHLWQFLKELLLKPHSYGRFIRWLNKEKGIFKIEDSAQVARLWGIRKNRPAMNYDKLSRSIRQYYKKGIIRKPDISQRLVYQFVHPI
The following applies: protein: recombinant; tags: N-terminal GST; dsDNA, one strand shown. The method in brief:
as §1

The target in assay [15] is T10, ETV7 (Homo sapiens, UniProt Q9Y603 1-341).
T10 sequence: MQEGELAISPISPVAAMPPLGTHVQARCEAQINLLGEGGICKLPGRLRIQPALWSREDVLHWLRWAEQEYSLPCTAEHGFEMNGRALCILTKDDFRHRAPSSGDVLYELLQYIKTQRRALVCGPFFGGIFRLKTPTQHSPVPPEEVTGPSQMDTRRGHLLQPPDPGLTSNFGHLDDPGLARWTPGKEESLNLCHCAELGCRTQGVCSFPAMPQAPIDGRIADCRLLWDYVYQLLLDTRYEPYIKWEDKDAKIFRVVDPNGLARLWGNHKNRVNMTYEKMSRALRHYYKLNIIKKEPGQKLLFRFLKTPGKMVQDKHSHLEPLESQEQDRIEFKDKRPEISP
The following applies: protein: recombinant; tags: N-terminal GST; dsDNA, one strand shown. The method in brief: as §1

Assay [16] addresses T11, ELF5 (Homo sapiens, UniProt Q9UKW6-2 1-255).
T11 sequence: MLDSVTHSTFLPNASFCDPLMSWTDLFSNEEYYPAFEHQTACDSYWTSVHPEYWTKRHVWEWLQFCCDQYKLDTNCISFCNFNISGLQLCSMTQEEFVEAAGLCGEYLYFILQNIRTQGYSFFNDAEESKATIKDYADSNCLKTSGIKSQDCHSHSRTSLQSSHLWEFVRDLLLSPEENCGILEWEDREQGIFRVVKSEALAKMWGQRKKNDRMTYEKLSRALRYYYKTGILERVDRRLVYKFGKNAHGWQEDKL
The following applies: protein: recombinant; tags: N-terminal GST; dsDNA, one strand shown. An outline of the steps:
as §1

The target in assay [17] is T12, ETV3 (Homo sapiens, UniProt P41162-2 1-143).
T12 sequence: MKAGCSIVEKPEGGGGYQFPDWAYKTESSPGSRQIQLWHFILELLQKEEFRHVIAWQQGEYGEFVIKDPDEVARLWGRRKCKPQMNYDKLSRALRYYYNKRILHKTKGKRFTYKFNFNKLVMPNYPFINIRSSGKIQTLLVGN
The following applies: protein: recombinant; tags: N-terminal GST; dsDNA, one strand shown. The method in brief:
as §1

The target of assay [18] is ETV6 (Homo sapiens, UniProt P41212 1-452). The following applies: protein: recombinant; tags: N-terminal GST; dsDNA, one strand shown. An outline of the steps:
as §1

Chain of ELF4 (Q99607 whole entry): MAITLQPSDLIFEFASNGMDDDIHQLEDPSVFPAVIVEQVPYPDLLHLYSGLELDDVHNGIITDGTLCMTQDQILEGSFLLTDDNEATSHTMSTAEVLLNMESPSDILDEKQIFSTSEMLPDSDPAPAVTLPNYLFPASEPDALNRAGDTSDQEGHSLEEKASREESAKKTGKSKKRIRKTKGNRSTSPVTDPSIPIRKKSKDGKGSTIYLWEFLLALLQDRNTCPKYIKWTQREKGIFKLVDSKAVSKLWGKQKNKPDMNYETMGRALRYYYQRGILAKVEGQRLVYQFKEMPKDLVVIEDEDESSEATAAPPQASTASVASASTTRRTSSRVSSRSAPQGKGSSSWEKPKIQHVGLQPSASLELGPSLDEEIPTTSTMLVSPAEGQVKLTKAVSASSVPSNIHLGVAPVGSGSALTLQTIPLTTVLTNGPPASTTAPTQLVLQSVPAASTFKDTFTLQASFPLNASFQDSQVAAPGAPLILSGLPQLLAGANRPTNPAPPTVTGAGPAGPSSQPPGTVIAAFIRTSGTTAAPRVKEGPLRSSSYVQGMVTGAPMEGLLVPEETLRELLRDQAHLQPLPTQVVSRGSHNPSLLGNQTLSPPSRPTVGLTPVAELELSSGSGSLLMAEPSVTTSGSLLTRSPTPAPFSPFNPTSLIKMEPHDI
Chain of CRX (O43186 whole entry): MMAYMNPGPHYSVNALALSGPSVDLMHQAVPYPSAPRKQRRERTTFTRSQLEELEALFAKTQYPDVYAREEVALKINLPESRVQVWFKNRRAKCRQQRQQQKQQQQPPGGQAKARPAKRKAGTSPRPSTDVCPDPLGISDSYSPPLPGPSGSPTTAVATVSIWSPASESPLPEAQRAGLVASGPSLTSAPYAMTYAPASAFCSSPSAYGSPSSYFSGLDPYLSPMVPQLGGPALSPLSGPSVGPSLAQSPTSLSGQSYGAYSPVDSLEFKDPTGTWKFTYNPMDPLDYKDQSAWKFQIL
Chain of ETV6 (P41212 whole entry): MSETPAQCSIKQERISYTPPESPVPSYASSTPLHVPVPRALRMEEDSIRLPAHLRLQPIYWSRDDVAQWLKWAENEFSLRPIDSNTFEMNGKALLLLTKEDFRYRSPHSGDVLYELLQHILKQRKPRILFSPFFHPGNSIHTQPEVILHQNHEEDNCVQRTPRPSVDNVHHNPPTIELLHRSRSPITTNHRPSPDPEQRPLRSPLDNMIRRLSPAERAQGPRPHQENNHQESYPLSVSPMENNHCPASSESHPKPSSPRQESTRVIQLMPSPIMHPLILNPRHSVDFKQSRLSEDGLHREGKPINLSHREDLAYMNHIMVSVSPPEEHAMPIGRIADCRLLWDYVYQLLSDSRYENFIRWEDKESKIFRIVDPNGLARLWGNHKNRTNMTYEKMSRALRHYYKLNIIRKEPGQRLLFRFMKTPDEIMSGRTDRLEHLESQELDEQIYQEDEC

With TCCGCC, the binding signal in assay [1] was 1.88 fold enrichment (6-mer frequency, TF over GST control); in assay [2], 1.69 fold enrichment (6-mer frequency, TF over GST control); in [3] it was 1.04 fold enrichment (6-mer frequency, TF over GST control); in assay [4], 1.69 fold enrichment (6-mer frequency, TF over GST control); in assay [5] it was 1.55 fold enrichment (6-mer frequency, TF over GST control); in assay [6], 1.45 fold enrichment (6-mer frequency, TF over GST control). Besides, the binding signal in [7] was 1.48 fold enrichment (6-mer frequency, TF over GST control); in assay [8], 1.6 fold enrichment (6-mer frequency, TF over GST control); in [9], 1.05 fold enrichment (6-mer frequency, TF over GST control); in assay [10], 1.59 fold enrichment (6-mer frequency, TF over GST control); in assay [11], 1.48 fold enrichment (6-mer frequency, TF over GST control); in assay [12] it was 1.59 fold enrichment (6-mer frequency, TF over GST control). Besides, the binding signal in [13] was 1.54 fold enrichment (6-mer frequency, TF over GST control); in assay [14], 1.83 fold enrichment (6-mer frequency, TF over GST control); in assay [15] it was 1.49 fold enrichment (6-mer frequency, TF over GST control); in assay [16], 2.2 fold enrichment (6-mer frequency, TF over GST control); in assay [17], 1.75 fold enrichment (6-mer frequency, TF over GST control); in [18] it was 1.63 fold enrichment (6-mer frequency, TF over GST control).
